Shown are actives, neighbours in structure and some others; about 11% of the full set was active somewhere.
12-hLO inh – qHTS Assay for Inhibitors of 12-hLO (12-human lipoxygenase); Polyunsaturated fatty acid lipoxygenase ALOX12 (Homo sapiens), P18054; purified 12-hLO, xylenol orange hydroperoxide absorbance; Potency, µM (top dose mostly 57.1 µM), actives largely listed as inhibitors; 150,000 tested, 0.12% active; AID 1452, 2008; further: nearly all actives have a fitted effect of over 55% in size
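Lipoxygenase turnover measured by absorbance at 573 and 405 nm after Fe-XO development. Human 12hLO 150 nM, arachidonate 40 uM, pH 7.0 Hepes buffer with detergent; 15 min compound preincubation, 30 min reaction.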
IMPase cell inh – qHTS Assay for Identifying the Cell-Membrane Permeable IMPase Inhibitors | CHO-M1 cells, IP1 accumulation, HTRF TR-FRET ratio | 120,000 tested, under 10 active | inhibition (IP1 accumulation), % at 46.1 µM | Inositol monophosphatase 1 (Rattus norvegicus), P97697; active means well fitted curve in the direction sought with a large enough effect in the signal ratio, not every such curve was filed as active; inconclusive means small, poorly fitted or top-dose-only effect, or a change in a side signal; inactive means no such curve, though single readings can be large or run the other way; the % refers to the signal ratio;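 further: cells stimulated with carbachol in lithium chloride buffer; higher means more IMPase inhibition seen as more IP1 and lower FRET ratio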
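Carbachol-driven Gq signalling in CHO-M1 cells (2000/well) generates IP1. Compounds that block IMPase raise IP1 and so reduce the FRET signal from Eu-anti-IP1 and d2-IP1 after a 10 min room-temperature lysis.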
HPGD block – qHTS Assay for Inhibitors of HPGD (15-Hydroxyprostaglandin Dehydrogenase) | Potency, µM, most hits filed as inhibitors | purified HPGD, NADH fluorescence kinetic, PGE2 substrate | 150,000 tested, 4.3% active; active means well fitted inhibition curve with a large enough effect, not every such curve was filed as active; inconclusive means small, poorly fitted or top-dose-only effect, or another doubt; inactive means no such curve, though single readings can be large or run the other way
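NADH formation kinetics: reaction with 30 uM PGE2 and 1 mM NAD+ (final), 20 nM enzyme, Tris-HCl pH 8 with Tween 20, after 15 min compound preincubation at room temperature. Fluorescence change, last versus first of five reads.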
PNC assembly inh – High Content Assay for Compounds that inhibit the Assembly of the Perinucleolar Compartment; PC3M PTB-GFP, PNC prevalence imaging, 16 h; active compounds read low; activity change (PNC), negative = inhibition, % at 10 µM; 140,000 tested, 3.1% active; AID 2417, 2010;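 active means readout at or below -70, meaning at least 70% loss of cells showing the perinucleolar compartment, a nuclear body marking cancer cells; inconclusive means readout between -30 and a set limit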
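PC3M cells stably expressing PTB-GFP, 750–1000 cells/well, treated 16 h at 37 °C with compound (23 nl of library stock), in duplicate. After paraformaldehyde fixation and Hoechst stain, imaged at 20x; PNC prevalence scored by image analysis.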
ALDH1A1 block – qHTS Assay for Inhibitors of Aldehyde Dehydrogenase 1 (ALDH1A1). Aldehyde dehydrogenase 1A1 (Homo sapiens), P00352. Purified ALDH1A1, NADH fluorescence, propionaldehyde substrate. Potency, µM (series often up to 75.3 µM), actives largely listed as inhibitors. 220,000 tested, 7.3% active; active means well fitted inhibition curve with a large enough effect, not every such curve was filed as active; inconclusive means small, poorly fitted or top-dose-only effect, or another doubt; inactive means no such curve, though single readings can be large or run the other way
Target sequence (P00352 whole entry, looked up): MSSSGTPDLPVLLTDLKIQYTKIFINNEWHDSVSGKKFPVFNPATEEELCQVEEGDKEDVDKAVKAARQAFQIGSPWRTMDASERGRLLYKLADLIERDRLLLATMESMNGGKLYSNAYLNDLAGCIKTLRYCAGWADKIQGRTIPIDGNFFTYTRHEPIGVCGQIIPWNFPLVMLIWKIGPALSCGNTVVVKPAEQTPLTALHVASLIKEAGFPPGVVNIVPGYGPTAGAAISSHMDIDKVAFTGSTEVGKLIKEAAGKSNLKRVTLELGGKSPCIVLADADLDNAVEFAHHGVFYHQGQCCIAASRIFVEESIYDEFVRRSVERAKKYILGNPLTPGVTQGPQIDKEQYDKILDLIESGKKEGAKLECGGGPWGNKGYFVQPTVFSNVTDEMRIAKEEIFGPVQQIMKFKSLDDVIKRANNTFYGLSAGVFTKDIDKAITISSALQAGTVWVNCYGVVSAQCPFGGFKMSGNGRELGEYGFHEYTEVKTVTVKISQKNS
IMPase Li cell – qHTS Assay for Identifying the Cell-Membrane Permeable IMPase Inhibitors: Potentiation with Lithium | CHO-M1 cells, IP1 TR-FRET (IP-One), carbachol + lithium | Potency, µM (titrated, usually from 59.4 µM), most hits filed as inhibitors | 210,000 tested, 0.35% active;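 further: IP1 builds up when IMPase is blocked and the TR-FRET signal falls; nearly all actives have a fitted effect of over 50% in size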
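Steps: plate 2000 CHO-M1 cells per well and culture 16–30 h; add compound and lithium; incubate 30 min, 37C; add d2-IP1 tracer and Eu cryptate anti-IP1 antibody in lysis buffer; read after 10 min at room temperature.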
Each line names hits and unclear results; the compound was inactive in the other large screens. Unless noted, the call rests on the fitted dose curve; in most records, active means well fitted curve in the direction sought with a large enough effect; inconclusive means small, poorly fitted or top-dose-only effect, or another doubt; inactive means no such curve, though single readings can be large; an effect the other way counts as inactive or inconclusive.

O=C(CNC(=O)C(c1ccccc1)c1ccccc1)N/N=C/c1ccc(O)c([N+](=O)[O-])c1	ALDH1A1 block 13µM (no result: IMPase cell inh)
CC(C)(C)C1=CC(=Nc2ccccc2N)C=C(C(C)(C)C)C1=O	none (no result: IMPase cell inh)
O=C(NNC(=S)Nc1cccc(C(F)(F)F)c1)c1cccc(Cl)c1	ALDH1A1 block 22.4µM (no result: IMPase cell inh)
Cc1ccc(CNC(=O)CSCc2ccccc2)cc1	none (no result: 12-hLO inh, IMPase cell inh, HPGD block, PNC assembly inh)
Cc1nn(C)c(C)c1C1Nc2ccccc2C(=O)N1O (stereo unspecified)	IMPase cell inh inconclusive, ALDH1A1 block inconclusive
Cc1cccc(C)c1Nc1oc(-c2ccccc2)nc1-c1ccccc1	none (no result: IMPase cell inh, PNC assembly inh)
CC(C)OC(=O)C(=O)NNc1ccccc1	none
COc1ccc(N2C(=O)C3CCCCC3C2=O)cc1NC(=O)c1ccccc1 (stereo unspecified)	ALDH1A1 block 0.89µM (no result: 12-hLO inh, IMPase cell inh, HPGD block, PNC assembly inh)
CC(=O)NC(=S)Nc1sc2c(c1C#N)CCCCC2	PNC assembly inh -115, ALDH1A1 block 1.4µM (no result: HPGD block, IMPase Li cell)
CCC1(C)Cc2c(sc(NC(=S)NC(=O)c3ccccc3)c2C#N)CO1 (stereo unspecified)	HPGD block 7.9µM, PNC assembly inh inconclusive, ALDH1A1 block inconclusive
O=S(=O)(CCN(CCS(=O)(=O)C(F)(F)F)CC1CCCO1)C(F)(F)F (stereo unspecified)	ALDH1A1 block 7.1µM
O=C(O)C(=Cc1ccc(-c2ccccc2)cc1)C(=O)O	none (no result: IMPase cell inh, PNC assembly inh)
COc1cc(CNCCNC(=O)c2nonc2N)ccc1OCc1ccc(Cl)nc1	none (no result: 12-hLO inh, IMPase cell inh, HPGD block, PNC assembly inh)
C/C1=C/CC(C)(C)/C=C/C/C(C)=C/CC1	none (no result: IMPase cell inh, PNC assembly inh)
COc1ccc(-c2noc(-c3ccccc3-c3ccccc3)n2)cc1	none
Fc1ccc(Nc2nc3ccccc3c3nncn23)c(Cl)c1	none (no result: 12-hLO inh, HPGD block, PNC assembly inh, ALDH1A1 block, IMPase Li cell)
O=C(c1ccco1)N1CCN(C(c2ccccc2Cl)c2nnnn2Cc2cccs2)CC1 (stereo unspecified)	ALDH1A1 block 13µM
CC(C)(C)C1CCC2(CC1)NC(=S)N(c1ccccc1)N2 (stereo unspecified)	HPGD block 11.2µM, ALDH1A1 block inconclusive
COc1ccc(N(C(=O)c2cccc(C)c2)S(=O)(=O)c2ccc3c(c2)n(C)c(=O)n3C)cc1	none (no result: 12-hLO inh, HPGD block, PNC assembly inh, ALDH1A1 block, IMPase Li cell)
N#Cc1c(NC(=S)NC(=O)c2ccccc2)sc2c1CCC2	ALDH1A1 block 14µM (no result: IMPase cell inh)
CC1(NC(=O)C2CCCCC2)CCS(=O)(=O)C1 (stereo unspecified)	none (no result: 12-hLO inh, IMPase cell inh, HPGD block, PNC assembly inh)
Cc1ccc(C(=O)O)cc1Nc1nc2ccccc2n2nnnc12	none (no result: 12-hLO inh, HPGD block, PNC assembly inh, ALDH1A1 block, IMPase Li cell)
Cc1ccc(CSCCNC(=O)CCSc2ccccc2)cc1	HPGD block inconclusive, ALDH1A1 block inconclusive
COc1ccccc1N1CCN(C(=O)c2cc3c(=O)n(C)c4ccccc4c3n2C)CC1	PNC assembly inh -88, ALDH1A1 block inconclusive
O=C(c1ccco1)N1CCN(C(c2cccs2)c2nnnn2C2CCCCC2)CC1 (stereo unspecified)	ALDH1A1 block 18µM
CC(C)Cn1c(N)c(C(=O)CSc2nc3ccccc3c(=O)n2CCCN2CCOCC2)c(=O)n(C)c1=O	none (no result: 12-hLO inh, IMPase cell inh, HPGD block, PNC assembly inh)
CCCN1CCC(=NNc2ccc(C(=O)O)cc2)CC1	ALDH1A1 block 25µM (no result: 12-hLO inh, IMPase cell inh, HPGD block, PNC assembly inh)
O=C(NC(=S)NNC(=O)c1ccccc1F)c1cccnc1	ALDH1A1 block 7.1µM (no result: 12-hLO inh, IMPase cell inh, HPGD block, PNC assembly inh, IMPase Li cell)
CCOC(=O)c1ccc(NC(=O)C(C)N2C(=O)c3ccccc3C2=O)cc1 (stereo unspecified)	PNC assembly inh inconclusive, ALDH1A1 block inconclusive
